Screening results deposited in PubChem BioAssay by National Center for Advancing Translational Sciences (NCATS).
Hits are enriched below; roughly 2.2% of the tested compounds scored in any of these assays.
Mito fusion yeast: qHTS Assay for Small Molecule Inhibitors of Mitochondrial Division or Activators of Mitochondrial Fusion. Potency, µM (highest dose often 46.1 µM), inactives show top-dose growth rescue (activation), hits mostly activators. S. cerevisiae fusion-defective mutant growth rescue, CellTiterGlo 48 h. 0.23% of 320,000 active; further: % of control where 0% means no effect; nearly all actives have a fitted effect of over 45% in size
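Temperature-sensitive fusion-defective S. cerevisiae (e.g. fzo1-1, mgm1-5) were grown with compound in YPEG medium (3% ethanol, 3% glycerol) for 48 hours at 37C. Growth rescue was measured as viability by CellTiterGlo luminescence after 10 minutes at ambient.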
FUS yeast rescue: qHTS for Suppressors of FUS Proteinopathy: Primary screen using FUS-linked yeast assay; S. cerevisiae FUS-expressing, growth rescue, OD600, 24 h; Potency, µM (highest dose often 76.6 µM), hits mostly activators; 0.24% of 390,000 active;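 further: plate controls were DMSO vehicle for no effect and reference control for full effect; nearly all actives have a fitted effect of over 55% in size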
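FUS-expressing yeast, raffinose-pregrown, induced in 2% galactose minimal medium at OD 0.005; compounds in a dilution series, 24hr at 30C. Growth restoration read as absorbance at 600 nm. CP55940 positive control, DMSO negative.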
TDP-43 yeast inh: qHTS of TDP-43 Inhibitors | TDP-43 expressing yeast growth rescue, BacTiter-Glo, 24 h | Potency, µM (titrated, usually from 46.1 µM), without a hit: at the top dose growth rescue (activation), most hits filed as activators | 1.8% of 410,000 active | AID 652104, 2013; further: % of control where 0% means no effect; nearly all actives have a fitted effect of over 50% in size
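In this qHTS, compounds that restore growth of yeast expressing TDP-43 appear as activators. Cells (OD600=0.02, galactose medium, raffinose-pregrown) are incubated with compound 24 hr at 30 deg C and growth is quantified by BacTiter-Glo.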
aSyn rescue: qHTS of alpha-syn Inhibitors | Yeast expressing alpha-synuclein, growth rescue, BacTiter-Glo, 24 h | Potency, µM (top dose mostly 46.1 µM), without a hit: at the highest dose growth rescue (activation), usual class: activators | 0.14% of 370,000 active | AID 652106, 2013; further: % of control where 0% means no effect; nearly all actives have a fitted effect of over 65% in size
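Screening used galactose-induced yeast with toxic alpha-synuclein levels, exposed to compound for 24 hr at 30 deg C. Cell growth, read with BacTiter-Glo luminescence, gave the measured signal.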
ERG Ets-DNA blk: qHTS for Small Molecule Inhibitors of the ERG Ets/DNA interaction | Transcriptional regulator ERG (Homo sapiens), P11308 | fluorescence polarization, His-ERG Ets domain / labelled DNA | Potency, µM (titrated, usually from 76.9 µM), without a hit: at the highest dose FP activity, negative = inhibition, hits mostly inhibitors | 0.028% of 370,000 active | AID 624246, 2012; active means well fitted inhibition curve with a large enough effect in the polarisation, with a control signal flat; inconclusive means small, poorly fitted or top-dose-only effect, or effect the other way, or a change in a side signal; inactive means no such curve, though single readings can be large or run the other way; the % refers to the polarisation;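 further: polarization taken with two DNA probes labelled with fluorescein and Texas red; % of control where 0% means no effect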
Target sequence (P11308 whole entry, looked up, the tested form may be a part): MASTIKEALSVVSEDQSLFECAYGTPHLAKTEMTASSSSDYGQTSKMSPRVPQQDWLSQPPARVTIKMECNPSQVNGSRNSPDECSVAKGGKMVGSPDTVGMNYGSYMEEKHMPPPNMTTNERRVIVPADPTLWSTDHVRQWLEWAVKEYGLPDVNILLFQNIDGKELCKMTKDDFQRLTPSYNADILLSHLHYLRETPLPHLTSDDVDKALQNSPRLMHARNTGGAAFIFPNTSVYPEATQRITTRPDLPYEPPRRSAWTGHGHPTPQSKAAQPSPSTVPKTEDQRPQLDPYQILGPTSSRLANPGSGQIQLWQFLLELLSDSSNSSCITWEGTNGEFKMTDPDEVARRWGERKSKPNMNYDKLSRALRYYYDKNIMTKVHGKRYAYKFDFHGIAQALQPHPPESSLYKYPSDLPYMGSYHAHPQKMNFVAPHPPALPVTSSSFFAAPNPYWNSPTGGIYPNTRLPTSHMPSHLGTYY
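His-tagged ERG Ets domain (1 uM in the protein solution; 300mM KCl, 50mM Tris-HCl, 1mM EDTA, 1mM DTT, pH 7.5) received compound, then a probe mix of 5 nM fluorescein-DNA and 100nM Texas-615-DNA. Fluorescence polarization was read for both dyes.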
Abeta rescue: qHTS for compounds that reverse cellular toxicity of Amyloid beta (A-beta) peptide in yeast: Primary Screen; yeast expressing A-beta42, growth rescue, OD600, 48 h; response scale: 0% DMSO, 100% iron-clioquinol control; Potency, µM (titrated, usually from 46.1 µM), hits mostly activators; AID 1347071, 2019; 0.063% of 410,000 active; further: nearly all actives have a fitted effect of over 55% in size
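Yeast A-beta toxicity model in growth medium with pinned compounds, 48 h at 30 C; growth read as absorbance at 600 nm. Normalized to FeCl3/clioquinol equimolar mix (positive) and DMSO (negative).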
* hit, by the source's call; i = inactive; ? = inconclusive; / = no result shown; [ ] = dose if it differs, or a comment. Unless noted, the call rests on the fitted dose curve; in most records, active means well fitted curve in the direction sought with a large enough effect; inconclusive means small, poorly fitted or top-dose-only effect, or another doubt; inactive means no such curve, though single readings can be large; an effect the other way counts as inactive or inconclusive. Potency means the concentration at half of the fitted maximal effect.

SMILES	Mito fusion yeast	FUS yeast rescue	TDP-43 yeast inh	aSyn rescue	ERG Ets-DNA blk	Abeta rescue
Cn1c(=O)[nH]c2c(c1=O)CCO2	/	/	11%	3%	/	i
OCc1cn(-c2ccccc2)nc1-c1ccc(Br)cc1	25%	i	28%	2%	9%	i
COc1ccc(Cl)cc1NC(=S)NCCSc1ccc(C)cc1	5%	/	22µM*	-6%	-4%	i
O=C(Nc1nc(-c2cccs2)cs1)c1ccc(Cl)s1	8%	i	3.5µM*	-34%	0%	i
O=C(Nc1c(F)cc(F)cc1Br)c1cc(-c2ccc(O)cc2)on1	?	i	11µM*	-20%	-7%	i
CCc1nnc(NC(=O)CSc2nnc(-c3ccco3)n2CCOC)s1	5.6µM*	i	-8%	1%	-8%	i
CCS(=O)(=O)c1ncc(Cl)c(C(=O)Nc2ccccc2)n1	/	i	11µM*	/	-1%	i
Cc1c(CCNC(=O)Cc2ccc(F)cc2)sc2nc(-c3ccc(F)cc3)nn12	/	i	?	/	-1%	i
O=C(COC(=O)c1nc(Cl)ccc1Cl)Nc1ccc(Cl)cc1	-9%	i	16µM*	0%	7%	i
COC(=O)[C@]12C[C@H](CC(=O)NCCC(C)C)C(=O)N(Cc3ccco3)C1=C[C@H](C(C)C)O[C@@H]2C1CC1	/	i	/	/	/	/
O=C(COc1ccc(-c2ccccc2)cc1)Nc1cccnc1	?	i	22µM*	-9%	-12%	i
COc1cccc2cc(-c3nc(Nc4cccc(C)c4)sc3C)c(=O)oc12	/	i	7%[9.22 µM]	/	0%	i
Cc1ccccc1Cn1cc(CCC(=O)NCc2cccc(Br)c2)c2ccccc21	/	i	1%	/	8%	i
COC(=O)CSc1nc(SCc2ccc(C)cc2)nc2c1CCCC2	2%	i	-10%	-15%	16%	i
Nn1c(SCC(=O)Nc2ccccc2-c2ccccc2)nnc1-c1cc(-c2ccc(F)cc2)n[nH]1	/	i	/	/	/	/
Cc1ccc(Nc2ncnc3onc(C)c23)cc1Cl	/	i	35µM*	/	5%	i
Cc1ccc2c(c1)N(C(=O)CCC(=O)NCc1cccc(Cl)c1)CC(C)O2 (centres undefined)	16µM*	i	?	-6%	0%	i
O=C(COCc1cc(-c2cccs2)on1)NCc1ccccc1Cl	/	i	13µM*	/	-14%	i
C(=C\c1cnc2ccccc2n1)/c1ccc2c(c1)OCO2	/	/	/	-7%	/	/
COCCn1c(=NC(=O)CSC(C)=O)sc2cc(OC)ccc21	13%	i	?	5%	6%	?
CCCCCn1c(=O)c2ccccc2n2c(CCl)nnc12	-6%	i	16µM*	5%	-1%	i
COc1cc(OC)cc(C(=O)NNc2nc3cc4c(cc3s2)OCO4)c1	-5%	i	10µM*	7%	-7%	i
O=C(Nc1nc(-c2ccccc2)cs1)C1COc2ccccc2O1 (centres undefined)	3%	i	11µM*	-12%	-2%	i
